According to PubChem BioAssay (NCI):
About 79,000 compounds went through this panel and 15% of them were active in at least one assay; those are over-represented in the sample as a whole. Cut-off read from the data, not from the text of the source: active = growth inhibition above about 70%; inactive = the rest.

Tests used:
[1] = NCI Yeast Anticancer Drug Screen. Data for the rad50 strain (AID 155);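 note: 0% = growth of vehicle-only cultures of the same strain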; conditions: S. cerevisiae rad50 strain growth inhibition; at 50.0 µM; stronger effect = higher value
Method in brief: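 Growth of the mutant yeast was measured after compound exposure and referenced to vehicle-treated cultures.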

[2] = NCI Yeast Anticancer Drug Screen. Data for the mec2-1 strain (AID 157); conditions: S. cerevisiae mec2-1 strain, at 50.0 µM, stronger effect = higher value
Method in brief: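 Growth inhibition is read against vehicle-treated controls after compound exposure of the mec2-1 yeast strain, which is defective in DNA damage repair or cell cycle control.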

[3] = NCI Yeast Anticancer Drug Screen. Data for the sgs1 mgt1 strain (AID 161);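 note: 0% = growth of cultures given vehicle only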; conditions: S. cerevisiae sgs1 mgt1 strain, at 50.0 µM, stronger effect = higher value
Method in brief: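 Yeast cells carrying a defined DNA-repair defect were exposed to test compounds. Growth inhibition was measured relative to vehicle-treated controls.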

[4] = NCI Yeast Anticancer Drug Screen. Data for the cln2 rad14 strain (AID 165);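 note: 0% = growth equal to vehicle treated cultures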; conditions: S. cerevisiae cln2 rad14 strain, at 50.0 µM, stronger effect = higher value
Method in brief: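 Growth inhibition, relative to vehicle-treated controls, is the read-out. The test organism is a yeast strain with defined genetic alterations, cln2 rad14.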

[5] = NCI Yeast Anticancer Drug Screen. Data for the bub3 strain (AID 167); conditions: S. cerevisiae bub3 mutant strain, at 50.0 µM, stronger effect = higher value
Method in brief: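 Whole-cell yeast assay. The mutant strain was incubated with compounds, and growth inhibition was determined by comparison with vehicle-treated cells.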

[6] = NCI Yeast Anticancer Drug Screen. Data for the mlh1 rad18 strain (AID 175); conditions: S. cerevisiae mlh1 rad18 strain growth inhibition; at 50.0 µM; stronger effect = higher value
Method in brief: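 Cells of a genetically altered yeast strain, deficient in DNA damage repair, were treated with compound. Their growth was then compared with that of vehicle-treated cultures to give inhibition.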

Measured: growth inhibition

O=C(CCCCl)CCCCl
inactive: [1] 12.2% | [2] -10.9% | [3] 21.6% | [4] 12.6% | [5] -3.6% | [6] 19.1%

CC1(C)C2C/C(=N/O)C(=O)C1C2 (configuration not stated)
inactive: [1] -4.5% | [2] 4.05% | [3] 8.8% | [4] 14.6% | [5] -16.9% | [6] -20.2%

C=C(C)CS(=O)(=O)O
inactive: [1] -0.15% | [2] 3.45% | [3] 1.85% | [4] -13.1% | [5] 3.35% | [6] 1.65%

[O-][n+]1ccncc1Cl
inactive: [1] -1.15% | [2] -0.65% | [3] -2.75% | [4] 0.55% | [5] 18.6% | [6] 7.05%

Cc1nn(C(=O)c2ccncc2)c2c1C(c1ccccc1[N+](=O)[O-])SC(N)=N2 (configuration not stated)
inactive: [1] 21.4% | [2] 6.15% | [3] 40.1% | [4] 26.1% | [5] 43.6% | [6] 18.9%

Cc1ccc(S(=O)(=O)Nc2ccc3nc(C)oc3c2)cc1
inactive: [1] 26.4% | [2] -18.1% | [3] 44.1% | [4] 14.7% | [5] 45% | [6] 17%

CC(=O)OCC1OC(Sc2cccc3ccccc23)C(OC(C)=O)C(OC(C)=O)C1OC(C)=O (configuration not stated)
inactive: [1] -16.8% | [2] -5.8% | [3] -4.75% | [4] -20.8% | [5] 0% | [6] 3.4%

N#CC1=CNc2ccccc2N=C1N
inactive: [1] 8.55% | [2] -4.75% | [3] 28.4% | [4] 8.55% | [5] 28.2% | [6] 24.1%

CCOC(=O)N1CCN(c2ccc3ccc(N)nc3n2)CC1
inactive: [1] 22.1% | [2] -12.7% | [3] 28.8% | [4] -4.65% | [5] 18.9% | [6] 16.9%

CC(=O)Nc1ccc[n+](C)c1
inactive: [1] 0.65% | [2] 17.9% | [3] -6.9% | [4] -3.3% | [5] 33.3% | [6] -1.95%

CCOC(=O)Nc1nc2ccn(C)c2s1
inactive: [1] 6.3% | [2] -6.9% | [3] 2.15% | [4] -6.4% | [5] 4.6% | [6] -8%

COc1cccc(/C(CC(O)(C(F)(F)F)C(F)(F)F)=N\N(C)C)c1
inactive: [1] -30.6% | [2] -9.9% | [3] -8.7% | [4] -38.2% | [5] 1.5% | [6] -25.2%

c1ccc(-c2nc3ccccc3n2CCc2ccncc2)nc1
inactive: [1] 11% | [2] 10.4% | [3] 14% | [4] -14% | [5] 3.2% | [6] 20.9%

CCN(CC)c1nc(N(CC)CC)nc(N(CC)CC)n1
inactive: [1] -1% | [2] 14.8% | [3] 2.75% | [4] -30.6% | [5] 13.8% | [6] 0.2%

CCOC(=O)C(C)(C)/C=C\C(Cl)=C(Cl)Cl
inactive: [1] 4.1% | [2] 4.2% | [3] 8.75% | [4] 4.25% | [5] 19.2% | [6] -34.5%

N#CC(C#N)=C1C=CC=CC=C1
inactive: [1] 14.2% | [2] 5% | [3] 0.85% | [4] -11.4% | [5] 8.75% | [6] -4.4%

O=C(CCc1cc(-c2ccccc2)nc(=S)[nH]1)Nc1ccccc1[N+](=O)[O-]
inactive: [1] 10% | [2] -8.05% | [3] 9% | [4] 29.6% | [5] 15.5% | [6] 7.25%

CN(C)c1cc(-c2ccccc2)oc(=O)c1Cl
inactive: [1] 11.6% | [2] -19.8% | [3] -24.2% | [4] -22.2% | [5] -16.2% | [6] -9.15%

COc1ccc(C2c3cc4c(cc3OC(C)(OC)C2C)OCO4)c(OC)c1 (configuration not stated)
inactive: [1] 5.25% | [2] 26.2% | [3] 32.6% | [4] -47.2% | [5] -5.85% | [6] 21%

C=C1c2nc3ccccc3n2C=C(c2ccc(Cl)cc2)N1c1ccc(OC)cc1
inactive: [1] -3.95% | [2] 23.4% | [3] 19.8% | [4] 11.4% | [5] 7.7% | [6] 40.2%

O=c1cc[nH]c(=S)[nH]1.[Pt]
inactive: [1] 12.1% | [2] 19.3% | [3] 5.55% | [4] -19.4% | [5] 0.7% | [6] 28.6%

O=C(O)/C=C(\CC(=O)O)C(=O)O
inactive: [1] 12.8% | [2] 11.9% | [3] -21.9% | [4] 8.15% | [5] -21.1% | [6] 1.15%

CCOC(=O)CSc1ncnc2nc[nH]c12
inactive: [1] 31.2% | [2] -9.35% | [3] -6% | [4] 6.25% | [5] 17% | [6] 9.75%

CCCCCCCCCC(=O)N/N=C/c1ccccc1Cl
inactive: [1] 9.95% | [2] 36.1% | [3] 29.6% | [4] -9.5% | [5] 19.3% | [6] 30.4%

OC12C=CC(CCCC1)O2 (configuration not stated)
inactive: [1] 0.35% | [2] -6.65% | [3] -7.4% | [4] 3.2% | [5] 10.3% | [6] 4.9%

O=P1(O)c2ccccc2Oc2ccccc21
inactive: [1] -4% | [2] -2.2% | [3] 7.45% | [4] 2.9% | [5] -0.95% | [6] -44.5%

COC1=CC(=O)N/C1=C(\OC)c1ccccc1
inactive: [1] -24.5% | [2] -0.95% | [3] -7% | [4] -5.6% | [5] -15.2% | [6] -5.2%

CCOC(=O)C1=CC(C)(C(=O)OCC)Nc2c(nc(SC)[nH]c2=O)N1 (configuration not stated)
inactive: [1] -30.9% | [2] -24.7% | [3] -14.7% | [4] 9.05% | [5] -11.8% | [6] 2.5%

CCOC(=O)N1C=NC23C(c4ccccc4)C(c4ccccc4)C12C(=O)N(C)C(=O)N3C (configuration not stated)
inactive: [1] -1.55% | [2] -9.2% | [3] 0.7% | [4] -26.8% | [5] -8.35% | [6] -30.9%

CCCC(=O)N(CC)CC
inactive: [1] 11.2% | [2] -8.6% | [3] -0.8% | [4] -15% | [5] 0% | [6] -20.9%

COc1ccc(/C=C/C(=O)c2c(-c3ccccc3)nn(C)c(=O)c2N2CCCC2)cc1
inactive: [1] -23.8% | [2] -20.3% | [3] -33.2% | [4] -24.4% | [5] -11.2% | [6] -34.1%

CC(c1ccccc1)N1COc2cc3c(cc2C1)OCN(C(C)c1ccccc1)C3 (configuration not stated)
inactive: [1] -21.2% | [2] -2.95% | [3] -29.8% | [4] -11.8% | [5] -6.8% | [6] -17.4%

CCCCCCc1c(N)nc(N)[nH]c1=O
inactive: [1] 4.3% | [2] 9.35% | [3] -11.2% | [4] -36.8% | [5] -12.9% | [6] -14.2%

CNC(=O)NC(C)(C)CCCCC(C)(C)NC(=O)NC
inactive: [1] 0.5% | [2] 17.3% | [3] 28.3% | [4] -16.9% | [5] -4.65% | [6] 19.8%

Nc1c(S(=O)(=O)O)cc(Nc2cccc(S(=O)(=O)/C=C/S(=O)(=O)O)c2)c2c1C(=O)c1ccccc1C2=O
inactive: [1] 8.4% | [2] -28.9% | [3] -1.2% | [4] -2.45% | [5] 0.85% | [6] -14.2%

COc1ccc(Cl)cc1C(c1cc(Cl)ccc1OC)C(Cl)(Cl)Cl
inactive: [1] -7.35% | [2] -1.6% | [3] -9.05% | [4] -23.6% | [5] -16.6% | [6] -13.4%

c1ccc2c(c1)ccc1cccc[n+]12
inactive: [1] -25.4% | [2] -7.75% | [3] -13% | [4] -12.4% | [5] -16.7% | [6] -36.6%

CNc1c([N+](=O)[O-])cc2[nH]c(C)nc2c1[N+](=O)[O-]
inactive: [1] 22.4% | [2] 19.3% | [3] 42.9% | [4] 0.05% | [5] 0.95% | [6] 11.6%

O=C(SCCN1CCCC1)C(O)(c1ccccc1)C1CCCC1 (configuration not stated)
inactive: [1] 14.8% | [2] -6% | [3] -5.3% | [4] -7.95% | [5] -2.35% | [6] 11.7%

O=C1CCNC/C1=C\c1ccccc1
inactive: [1] 6.25% | [2] -14.3% | [3] 8.9% | [4] 13.4% | [5] -19.2% | [6] 6.55%

O=C1Oc2cc3c(c4cccc1c24)OCN(c1ccc(Cl)cc1)C3
inactive: [1] 38.6% | [2] 29.9% | [3] 53.1% | [4] 33% | [5] 33% | [6] 37.5%

Cc1ccccc1NC(=O)CSc1nnc(Cc2ccccc2)o1
inactive: [1] -15.3% | [2] -20.6% | [3] -36.8% | [4] -13.5% | [5] -33.8% | [6] -35.5%
